According to PubChem BioAssay (NCATS):
Values joined by “and” are separate entries in the source; they are usually repeats but may differ in a detail not shown here. Equal entries are not always repeated. Results filed as inconclusive are left out. A structure can be active in one record and inactive in another. Active and inactive are the calls of the source. The call rests on the fitted dose curve; in most records, active means well fitted curve in the direction sought with a large enough effect; inconclusive means small, poorly fitted or top-dose-only effect, or another doubt; inactive means no such curve, though single readings can be large; an effect the other way counts as inactive or inconclusive.

Key:
[1] = system: CAOV3; assay: Primary qHTS to identify gynecologic anti-cancer compounds using libraries of approved drugs and bioactive compounds (AID 1345084); conditions: Gynecologic cancer cell panel viability, ATPlite luminescence, 48 h; series mostly up to 57.5 µM; further: nearly all actives have a fitted effect of over 55% in size
Outline: (§1)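 Cell viability after 48 h drug treatment, ATPlite luminescence readout; five doses.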

[2] = system: CASKI; assay: as above; conditions: Gynecologic cancer cell panel viability, ATPlite luminescence, 48 h; series mostly up to 57.5 µM
Outline: as §1

[3] = system: HeLa; assay: as above; conditions: Gynecologic cancer cell panel viability, ATPlite luminescence, 48 h; series mostly up to 57.5 µM
Outline: as §1

[4] = system: OV90; assay: as above; conditions: Gynecologic cancer cell panel viability, ATPlite luminescence, 48 h; series mostly up to 57.5 µM
Outline: as §1

[5] = system: SKOV3; assay: as above; conditions: Gynecologic cancer cell panel viability, ATPlite luminescence, 48 h; series mostly up to 57.5 µM
Outline: as §1

[6] = system: Tov-21-G; assay: as above; conditions: Gynecologic cancer cell panel viability, ATPlite luminescence, 48 h; series mostly up to 57.5 µM
Outline: as §1

[7] = Drug repurposing screens with cells derived from glioblastoma tumor samples (AID 1345199); conditions: GBM patient neurospheres viability, ATP luminescence, 48 h; further: nearly all actives have a fitted effect of over 40% in size
Outline: (§2)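 Four patient lines of CD133+ GBM neurospheres were screened at several concentrations; hits were retested in those lines plus three slower-growing GBM lines, using 48-hour treatment and ATP-based viability.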

[8] = system: Es-2; assay: Primary qHTS to identify gynecologic anti-cancer compounds using libraries of approved drugs and bioactive compounds (AID 1345084); conditions: Gynecologic cancer cell panel viability, ATPlite luminescence, 48 h; series mostly up to 57.5 µM; further: nearly all actives have a fitted effect of over 55% in size
Outline: as §1

[9] = system: PA-1; assay: as above; conditions: Gynecologic cancer cell panel viability, ATPlite luminescence, 48 h; series mostly up to 57.5 µM
Outline: as §1

[10] = system: JEG-3; assay: as above; conditions: Gynecologic cancer cell panel viability, ATPlite luminescence, 48 h; series mostly up to 57.5 µM
Outline: as §1

[11] = system: Tov112D; assay: as above; conditions: Gynecologic cancer cell panel viability, ATPlite luminescence, 48 h; series mostly up to 57.5 µM
Outline: as §1

[12] = system: Hek293T; assay: as above; conditions: Gynecologic cancer cell panel viability, ATPlite luminescence, 48 h, control line for the selectivity index; series mostly up to 57.5 µM
Outline: as §1

[13] = system: astro; assay: Drug repurposing screens with cells derived from glioblastoma tumor samples (AID 1345199); conditions: viability, ATP luminescence, 48 h; series mostly up to 45.9 µM; further: nearly all actives have a fitted effect of over 40% in size
Outline: as §2

[14] = at 45.9 µM (top of the series), tumour line B
[15] = at 46.1 µM (top of the series), tumour line C
[16] = at 45.9 µM (top of the series), tumour line D
[17] = at 20 µM (top of the series), tumour line C
[18] = at 21.2 µM (top of the series), tumour line B
[19] = at 46 µM (top of the series), tumour line A
On the % scale 0 is the no-effect control and ±100 the full control effect; potency means the concentration at half of the fitted maximal effect.

COC1=C(OC)C(=O)C(CCCCCCCCCCO)=C(C)C1=O
inactive: Potency [1] | Potency [2] | Potency [3] | Potency [4] | Potency [5] | Potency [6] | activity, negative = cell killing [7, 14] -9.04% | activity, negative = cell killing [7, 15] 1.43%

COc1cc(Nc2c(C#N)cnc3cc(OCCCN4CCN(C)CC4)c(OC)cc23)c(Cl)cc1Cl
25.1 µM (active) and inactive: Potency [3]
active: Potency [1] 6.31 µM | Potency [8] 6.31 µM and 14.1 µM | Potency [9] 11.2 µM | Potency [5] 10 µM

CN(C)[C@@H](CCOc1cccc2ccccc12)c1ccccc1
inactive: Potency [1] | Potency [2] | Potency [8] | Potency [3] | Potency [10] | Potency [9] | Potency [6] | Potency [11]

Cc1cc(=O)c2c(O)c3c(O)cc(=O)c4c3c3c(cc(O)c1c23)C(C)(C)C=4O
active: Potency [1] 4.47 µM | Potency [2] 2 µM | Potency [8] 3.16 µM | Potency [3] 2.24 µM | Potency [12] 2 µM | Potency [9] 2.82 µM | Potency [5] 3.55 µM | Potency [6] 3.16 µM | Potency [11] 2.24 µM | Potency [13] 2.51 µM

CC1=C(C)C(=O)C(C(CCCCCC(=O)O)c2ccccc2)=C(C)C1=O (configuration not stated)
inactive: Potency [2] | Potency [8] | Potency [3] | Potency [12] | Potency [10] | Potency [4] | Potency [9] | Potency [5] | Potency [6] | Potency [11] | activity, negative = cell killing [7, 14] -10.7% | activity, negative = cell killing [7, 16] 17% | Potency [13]

Cc1ccc(S(=O)(=O)NC(=O)NN2CC3CCCC3C2)cc1 (configuration not stated)
inactive: Potency [2] | Potency [8] | Potency [3] | Potency [12] | Potency [10] | Potency [4] | Potency [9] | Potency [5] | Potency [6] | Potency [11] | activity, negative = cell killing [7, 17] -7.38% | activity, negative = cell killing [7, 18] -4.46% | activity, negative = cell killing ([7]; at 21.2 µM (top of the series), tumour line D) -18.4% | Potency [13]

CCCCN(CCCC)CCC(O)c1cc2c(Cl)cc(Cl)cc2c2cc(C(F)(F)F)ccc12 (configuration not stated)
active: Potency ([7]; tumour line A) 11.2 µM | Potency ([7]; tumour line B) 10 µM | Potency ([7]; tumour line D) 11.2 µM
inactive: Potency [2] | Potency [8] | Potency [3] | Potency [12] | Potency [10] | Potency [9] | Potency [6] | Potency [11] | activity, negative = cell killing [7, 17] -14% | Potency [13]

CC1(C)CCC(C)(C)c2cc(NC(=O)c3ccc(C(=O)O)cc3)ccc21
inactive: Potency [2] | Potency [8] | Potency [3] | Potency [12] | Potency [10] | Potency [4] | Potency [9] | Potency [6] | Potency [11] | activity, negative = cell killing [7, 14] -10.2% | activity, negative = cell killing [7, 16] -17.2% | activity, negative = cell killing [7, 19] -36.1%

CN(C)C(=O)COC(=O)Cc1ccc(OC(=O)c2ccc(N=C(N)N)cc2)cc1
inactive: Potency [2] | Potency [8] | Potency [3] | Potency [12] | Potency [10] | Potency [4] | Potency [9] | Potency [6] | Potency [11] | activity, negative = cell killing [7, 14] -12.3% | activity, negative = cell killing [7, 16] 2.44% | activity, negative = cell killing [7, 15] -19.5% | Potency [13]

C=CCc1cc(OC)c(O)c(C(=O)NCCO)c1
inactive: Potency [2] | Potency [8] | Potency [3] | Potency [12] | Potency [10] | Potency [4] | Potency [9] | Potency [5] | Potency [6] | Potency [11] | activity, negative = cell killing [7, 14] -18.2% | activity, negative = cell killing [7, 16] -1.66% | activity, negative = cell killing [7, 15] 2.37% | Potency [13]

CC(C)[C@H](N)C(=O)OCCOCn1cnc2c(=O)[nH]c(N)nc21
inactive: Potency [2] | Potency [8] | Potency [3] | Potency [12] | Potency [10] | Potency [4] | Potency [9] | Potency [5] | Potency [6] | Potency [11] | activity, negative = cell killing [7, 14] -5.53% | activity, negative = cell killing [7, 16] -4.6% | activity, negative = cell killing [7, 15] 14.5% | Potency [13]

CCOC(=O)c1c(C)n(C)c2ccc(O)cc12
inactive: Potency [2] | Potency [8] | Potency [3] | Potency [12] | Potency [10] | Potency [4] | Potency [9] | Potency [5] | Potency [6] | Potency [11] | activity, negative = cell killing [7, 14] -14.1% | activity, negative = cell killing [7, 16] -23.4% | Potency [13]

Clc1ccc(C(Cn2ccnc2)OCc2ccc(Sc3ccccc3)cc2)c(Cl)c1 (configuration not stated)
inactive: Potency [2] | Potency [8] | Potency [3] | Potency [12] | Potency [10] | Potency [4] | Potency [9] | Potency [5] | Potency [6] | Potency [11]

Cc1c(C(=O)NN2CCCCC2)nn(-c2ccc(Cl)cc2Cl)c1-c1ccc(Cl)cc1
active: Potency ([7]; tumour line A) 5.01 µM | Potency [13] 35.5 µM
inactive: Potency [2] | Potency [8] | Potency [3] | Potency [10] | Potency [4] | Potency [9] | Potency [5] | Potency [6] | Potency [11] | activity, negative = cell killing [7, 15] -11.3%

Cc1nccn1CC1CCc2c(c3ccccc3n2C)C1=O (configuration not stated)
inactive: Potency [2] | Potency [8] | Potency [3] | Potency [12] | Potency [10] | Potency [4] | Potency [9] | Potency [5] | Potency [6] | Potency [11] | activity, negative = cell killing [7, 17] -25.3% | activity, negative = cell killing [7, 18] -23.2% | activity, negative = cell killing [7, 14] -6.55% | activity, negative = cell killing [7, 16] -25.8% | activity, negative = cell killing [7, 15] -22.8% | Potency [13]
active: Potency ([7]; tumour line A) 11.2 µM

CN(C)C(=O)[C@H](O)[C@H](Cc1ccccc1)NC(=O)c1cc2cc(Cl)ccc2[nH]1
inactive: Potency [2] | Potency [8] | Potency [3] | Potency [10] | Potency [4] | Potency [9] | Potency [5] | Potency [6] | Potency [11]

CN(c1nccc(=O)[nH]1)C1CCN(c2nc3ccccc3n2Cc2ccc(F)cc2)CC1
inactive: Potency [2] | Potency [8] | Potency [3] | Potency [12] | Potency [10] | Potency [4] | Potency [9] | Potency [5] | Potency [6] | Potency [11] | activity, negative = cell killing [7, 14] -7.08% | activity, negative = cell killing [7, 16] -20% | activity, negative = cell killing [7, 15] -6.39% | Potency [13]

CCN(CC)CCOc1ccc(Cc2ccccc2)cc1
inactive: Potency [2] | Potency [8] | Potency [3] | Potency [12] | Potency [10] | Potency [6] | Potency [11]
active: Potency [13] 22.4 µM

CN(C)c1ccc(O)c2c1C[C@H]1C[C@H]3[C@H](N(C)C)C(=O)C(C(N)=O)=C(O)[C@@]3(O)C(=O)C1=C2O
inactive: Potency [2] | Potency [8] | Potency [3] | Potency [12] | Potency [10] | Potency [4] | Potency [9] | Potency [5] | Potency [6] | Potency [11] | activity, negative = cell killing [7, 14] -8.81% and -14.2% and -8.47% | activity, negative = cell killing [7, 16] -14.6% and -28.5% and -14.2% | activity, negative = cell killing [7, 19] -27.3% and -18.4% | activity, negative = cell killing [7, 15] -26.9% and -29.7% | Potency [13]

Cc1cc2c(s1)Nc1ccccc1N=C2N1CCN(C)CC1
active: Potency ([7]; tumour line A) 12.6 µM
inactive: Potency [2] | Potency [8] | Potency [3] | Potency [12] | Potency [10] | Potency [4] | Potency [9] | Potency [5] | Potency [6] | Potency [11] | activity, negative = cell killing [7, 14] -20.2% | activity, negative = cell killing [7, 16] -20.6% | activity, negative = cell killing [7, 15] -6.39% | Potency [13]

NC(=O)Cc1cccc(C(=O)c2ccccc2)c1N
inactive: Potency [2] | Potency [8] | Potency [3] | Potency [12] | Potency [10] | Potency [4] | Potency [9] | Potency [5] | Potency [6] | Potency [11] | activity, negative = cell killing [7, 14] -10.2% | activity, negative = cell killing [7, 16] -28% | activity, negative = cell killing [7, 15] -24.8% | Potency [13]

Cn1c(NCCN(CCO)CCCc2ccc([N+](=O)[O-])cc2)cc(=O)n(C)c1=O
inactive: Potency [2] | Potency [8] | Potency [3] | Potency [12] | Potency [10] | Potency [4] | Potency [9] | Potency [6] | Potency [11] | activity, negative = cell killing [7, 14] -18.9% | activity, negative = cell killing [7, 16] -12.5% | activity, negative = cell killing [7, 15] -1.17% | Potency [13]
active: Potency ([7]; tumour line A) 7.08 µM

COCCCN1CCC(NC(=O)c2cc(Cl)c(N)c3c2OCC3)CC1
inactive: Potency [2] | Potency [8] | Potency [3] | Potency [12] | Potency [10] | Potency [4] | Potency [9] | Potency [6] | Potency [11]

Oc1ccc(OCc2ccccc2)cc1
inactive: Potency [2] | Potency [8] | Potency [3] | Potency [12] | Potency [10] | Potency [4] | Potency [9] | Potency [5] | Potency [6] | Potency [11] | activity, negative = cell killing [7, 17] 4.55% | activity, negative = cell killing [7, 18] -21.3% | Potency [13]
